Data taken from PubChem BioAssay (NCI).
About 83,000 compounds went through this panel and 20% of them were active in at least one assay; those are over-represented in the sample as a whole.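 Plates (96-well) were seeded with cells, treated with compound at one concentration, and incubated for 48 hours before percent growth was determined.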 Active and inactive are the calls of the source. How the source made its calls: active means growth percent below 10; inactive means the rest.

Legend:
Test in all cases: NCI-60 one-dose screen, 48 h (100 = growth as untreated, 0 = no growth, -100 = all killed)
Conditions in all cases: 10 µM unless noted
HCT-15 colon = test system: HCT-15 colon
HT29 colon = test system: HT29 colon
SNB-75 CNS = test system: SNB-75 CNS
SNB-19 CNS = test system: SNB-19 CNS
U251 CNS = test system: U251 CNS
PC-3 prostate = test system: PC-3 prostate
SK-MEL-5 melanoma = test system: SK-MEL-5 melanoma
UACC-62 melanoma = test system: UACC-62 melanoma
LOX IMVI melanoma = test system: LOX IMVI melanoma
SK-MEL-28 melanoma = test system: SK-MEL-28 melanoma
SK-MEL-2 melanoma = test system: SK-MEL-2 melanoma
EKVX NSCLC = test system: EKVX NSCLC
SN12C renal = test system: SN12C renal
UO-31 renal = test system: UO-31 renal
TK-10 renal = test system: TK-10 renal
ACHN renal = test system: ACHN renal
CAKI-1 renal = test system: CAKI-1 renal
A498 renal = test system: A498 renal
CCRF-CEM leukemia = test system: CCRF-CEM leukemia
MOLT-4 leukemia = test system: MOLT-4 leukemia

Measured: growth

CN(C)c1ccc2nc3ccc(=[N+](C)C)c([N+](=O)[O-])c-3sc2c1
inactive: HCT-15 colon 32.1% | HT29 colon 59% | SNB-75 CNS 91.6% | SNB-19 CNS 56.6% | SK-MEL-5 melanoma 19.5% | UACC-62 melanoma 34.1% | SK-MEL-28 melanoma 57.8% | SK-MEL-2 melanoma 47.2% | EKVX NSCLC 25% | SN12C renal 39.6% | UO-31 renal 51.7% | TK-10 renal 71.3% | ACHN renal 27.9% | CAKI-1 renal 43.1% | A498 renal 68.5% | CCRF-CEM leukemia 12.7% | MOLT-4 leukemia 15.5%
active: U251 CNS 6.01% | PC-3 prostate 4.48% | LOX IMVI melanoma 4.03%

O=C1COCCN1c1ccc(NCc2cn(C(=O)c3ccc(Cl)cc3)c3ccccc23)cc1
inactive: HCT-15 colon 54.9% | HT29 colon 44.5% | SNB-75 CNS 59.6% | SNB-19 CNS 91.7% | U251 CNS 50.9% | PC-3 prostate 71.4% | SK-MEL-5 melanoma 25.1% | LOX IMVI melanoma 77.1% | SK-MEL-28 melanoma 97% | SK-MEL-2 melanoma 61.5% | EKVX NSCLC 83.9% | SN12C renal 74.9% | UO-31 renal 43.6% | ACHN renal 65.7% | CCRF-CEM leukemia 77.1% | MOLT-4 leukemia 85.7%
active: UACC-62 melanoma -41.1% | TK-10 renal -26% | CAKI-1 renal -28.7% | A498 renal -88.9%

CCCCCCNC(=O)Oc1ccc(/C(=C(\C)c2ccc(Cl)cc2)c2ccc(OCCN3CCCCC3)cc2)cc1
inactive: SNB-75 CNS 59.5% | SNB-19 CNS 68% | U251 CNS 34.7% | PC-3 prostate 29.6% | SK-MEL-5 melanoma 25% | UACC-62 melanoma 54.5% | SK-MEL-28 melanoma 29.4% | SK-MEL-2 melanoma 86.4% | EKVX NSCLC 52.8% | SN12C renal 55.9% | UO-31 renal 32.6% | TK-10 renal 89.6% | ACHN renal 76.3% | CAKI-1 renal 63.8% | A498 renal 76.1% | CCRF-CEM leukemia 34% | MOLT-4 leukemia 10.9%
active: HCT-15 colon 8.87% | HT29 colon -10.1% | LOX IMVI melanoma 3.75%

COc1cccc(-c2nn(-c3ccccc3)cc2-c2ccnc(N3CCOCC3)c2)c1
inactive: HCT-15 colon 85.9% | HT29 colon 86.7% | SNB-75 CNS 97.2% | SNB-19 CNS 99.9% | U251 CNS 96.2% | PC-3 prostate 70.2% | SK-MEL-5 melanoma 80.4% | UACC-62 melanoma 71.8% | LOX IMVI melanoma 89.7% | SK-MEL-28 melanoma 108% | SK-MEL-2 melanoma 96.7% | EKVX NSCLC 82.2% | SN12C renal 98% | UO-31 renal 66.2% | TK-10 renal 92% | ACHN renal 84.3% | CAKI-1 renal 81.4% | A498 renal 71.7% | CCRF-CEM leukemia 97.8% | MOLT-4 leukemia 59.2%

Cc1cc(O)c(C2=NN(c3ccc(S(N)(=O)=O)cc3)C(c3ccccc3O)C2)cc1Cl (stereo not given)
active: HT29 colon -18.4% | U251 CNS 2.38% | PC-3 prostate 9.8% | LOX IMVI melanoma -89.6% | EKVX NSCLC -2.37% | UO-31 renal 9.61% | ACHN renal 7.54% | CAKI-1 renal -13.6% | MOLT-4 leukemia -57.4%
inactive: HCT-15 colon 17.5% | SNB-75 CNS 41.5% | SNB-19 CNS 65.4% | SK-MEL-5 melanoma 36.8% | UACC-62 melanoma 21.3% | SK-MEL-28 melanoma 53.9% | SK-MEL-2 melanoma 17.4% | SN12C renal 15.1% | TK-10 renal 41.5% | A498 renal 20.6% | CCRF-CEM leukemia 12.9%

Cc1cccc2c3c(sc12)C(c1ccc(Cl)cc1)C(C#N)=C(/N=C/c1ccc(Cl)cc1)O3 (stereo not given)
active: HCT-15 colon 8.99% | HT29 colon 6.06% | SNB-75 CNS -3.88% | CAKI-1 renal 5.67% | A498 renal -4.07% | CCRF-CEM leukemia 5.88%
inactive: SNB-19 CNS 23.7% | U251 CNS 24.4% | PC-3 prostate 11% | SK-MEL-5 melanoma 26.4% | UACC-62 melanoma 13.1% | LOX IMVI melanoma 20.9% | SK-MEL-28 melanoma 58.1% | SK-MEL-2 melanoma 43% | EKVX NSCLC 46.5% | SN12C renal 27.3% | UO-31 renal 37.9% | TK-10 renal 74.8% | ACHN renal 25.9% | MOLT-4 leukemia 14.2%

CN1C(=O)CNC(=O)[C@H](NC(=O)c2nc3ccccc3cc2O)CSSC[C@H]1C(=O)NCCCc1nc2ccccc2cc1O
active: LOX IMVI melanoma -52.4% | SK-MEL-2 melanoma -12.5% | MOLT-4 leukemia -4.7%
inactive: HCT-15 colon 93.3% | HT29 colon 17.7% | SNB-75 CNS 151% | SNB-19 CNS 100% | U251 CNS 69.1% | PC-3 prostate 44.7% | SK-MEL-5 melanoma 35.2% | UACC-62 melanoma 18.9% | SK-MEL-28 melanoma 61.9% | EKVX NSCLC 85.4% | SN12C renal 73.4% | UO-31 renal 62.6% | TK-10 renal 75% | ACHN renal 82.3% | CAKI-1 renal 107% | A498 renal 118% | CCRF-CEM leukemia 14.3%

O=C(COc1ccc(/C=C2\Cc3ccc(Cl)cc3C2=O)cc1)Nc1nc2ccccc2s1
inactive: HCT-15 colon 106% | HT29 colon 116% | SNB-75 CNS 88% | SNB-19 CNS 98% | U251 CNS 97.8% | PC-3 prostate 92% | SK-MEL-5 melanoma 105% | UACC-62 melanoma 98.2% | LOX IMVI melanoma 72.8% | SK-MEL-28 melanoma 108% | SK-MEL-2 melanoma 122% | EKVX NSCLC 117% | SN12C renal 102% | UO-31 renal 69.1% | TK-10 renal 151% | ACHN renal 94.2% | CAKI-1 renal 92.3% | A498 renal 130% | CCRF-CEM leukemia 73.5% | MOLT-4 leukemia 69.8%
